# Measured values as given in PubChem BioAssay AID629 (Emory University Molecular Libraries Screening Center, 2007).
# Out of some 86,000 compounds screened, about 1,400 (1.6%) were called active. The list comes from a sample in which actives are over-represented; it also holds similar structures and randomly drawn compounds. Unmarked numbers belong to inactive results. No stated cut-off is given here; in the data, active means inhibition above about 50%; inactive means the rest.
# Target: Estrogen receptor (Homo sapiens) (UniProt P03372)
# Sequence (P03372 whole entry, looked up, the tested form may be a part): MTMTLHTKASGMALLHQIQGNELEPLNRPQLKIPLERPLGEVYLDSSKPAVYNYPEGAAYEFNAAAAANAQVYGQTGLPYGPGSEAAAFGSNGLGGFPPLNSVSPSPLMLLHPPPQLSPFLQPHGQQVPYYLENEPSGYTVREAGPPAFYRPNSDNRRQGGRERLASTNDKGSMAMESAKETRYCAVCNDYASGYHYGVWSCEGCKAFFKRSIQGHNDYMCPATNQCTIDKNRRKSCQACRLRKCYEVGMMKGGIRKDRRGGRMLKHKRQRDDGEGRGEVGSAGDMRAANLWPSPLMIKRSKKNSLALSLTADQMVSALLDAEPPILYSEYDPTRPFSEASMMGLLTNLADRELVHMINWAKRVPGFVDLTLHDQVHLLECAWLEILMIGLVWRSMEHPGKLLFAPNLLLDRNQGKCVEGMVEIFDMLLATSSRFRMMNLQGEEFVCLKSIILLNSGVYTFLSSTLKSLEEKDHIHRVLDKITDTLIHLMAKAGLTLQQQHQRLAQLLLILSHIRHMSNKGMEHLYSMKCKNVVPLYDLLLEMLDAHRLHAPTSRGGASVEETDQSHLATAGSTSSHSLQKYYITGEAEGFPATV
# Test: blockers of SRC-1 peptide recruitment to ERα – biochemical, TR-FRET, ERα LBD, estradiol-bound, primary screen (AID 629);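 further: 0% = receptor plus peptide control and 100% = peptide only without receptor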
# Settings: TR-FRET ER-alpha LBD / SRC-1 peptide, at 25.6 µM, hits give high values
row,Structure (SMILES),inhibition
1,O=C(c1cccc(F)c1)N1CCC(O)(c2cccnc2)CC1,1.95%
2,Cc1ccc(S(=O)(=O)Oc2ccc(/C=N/NC(=O)c3c(Cl)cnn3C)cc2)cc1,-7.62%
3,CCC(C)n1[nH]c(=O)c2c(C)cc(C)nc21 (centres undefined),-1.94%
4,Cc1cccc(C(=O)Nc2ccccc2N2CCN(c3ccc(F)cc3)CC2)c1,-12.2%
5,COC(=O)c1cc(OC)ccc1-c1ccc(OC)cc1,-2.99%
6,O=C(Cc1ccccc1)Nc1c(C(=O)N2CCCCCC2)cnn1-c1ccccc1,-5.17%
7,CN(Cc1ccccc1)C(=O)COc1ccccc1,21%
8,COc1ccc(N2CCN(C(=O)CSc3nc4cc(OC)c(OC)cc4cc3C#N)CC2)cc1,51.1% [fluorescence artefact?] (active)
9,Cc1cccc(-c2nc3c(c(SCC(=O)N4CCOCC4)n2)CCCC3)c1,-17.1%
10,COc1ccc(CC(=O)Nc2ccc(-c3nnc(-c4ccc(C)cc4)o3)cc2)cc1,8.24%
11,CSc1ccc(S(=O)(=O)Nc2cccc(F)c2)cc1,61.3% (active)
12,CCCCCN1CC(O)=C(c2ccccc2)C1=N,2.06%
13,Cc1ccc(C(=O)COc2cccc(NC(=O)c3ccco3)c2)cc1,6.84%
14,Cc1ccc(NC(=S)NC(NC(=O)Cc2cccc3ccccc23)C(Cl)(Cl)Cl)cc1 (centres undefined),57% [fluorescence artefact?] (active)
15,CCOc1cc(NC(=O)c2ccco2)c(OCC)cc1NC(=O)COc1ccccc1,77.7% [fluorescence artefact?] (active)
16,CCOc1cc(N2CCOCC2)c(OCC)cc1NC(=O)COC(=O)[C@H](Cc1c[nH]c2ccccc12)NC(C)=O,-11.8%
17,O=C(Nc1nc(-c2ccncc2)cs1)C1COc2ccccc2O1 (centres undefined),1.84%
18,O=c1c2ccccc2nnn1CSc1nnnn1-c1ccccc1,-0.34%
19,CC1(c2ccccc2Cl)NC(=O)N(CC(=O)NC(=O)NCc2ccco2)C1=O (centres undefined),9.78%
20,Cc1cc(C)n(-c2nnc(C)n2NC(=O)c2cccc(Cl)c2)n1,-8.09%
21,CCc1nc(N2CCN(c3nc(C)cc(C)n3)CC2)c2oc3ccccc3c2n1,49.1%
22,CC(C)(C)c1ccc(OC2=CS(=O)(=O)c3ccccc32)cc1,-1.62%
23,Cc1ccc2c(c1)sc1ncc(NC(=O)c3ccccc3)c(=O)n12,53.5% [fluorescence artefact?] (active)
24,CCOc1ccc2cc(C#N)c(SCC(=O)OC)nc2c1,17.3%
25,CCOC(=O)C1=C(CSc2nnnn2C)N(C)C(=O)NC1c1ccccc1 (centres undefined),-4.78%
26,N#CC1=C(N)Oc2c(sc3ccccc23)C1c1ccco1 (centres undefined),85.9% [fluorescence artefact?] (active)
27,O=c1nc2s/c(=C\c3ccco3)c(=O)n2nc1Cc1ccccc1,28.7%

row,Structure (SMILES),inhibition
1,O=C1CCCc2nn(-c3ccccc3)nc21,-5.5%
2,CCN1C(=O)/C(=C2/Sc3ccc(OC)cc3N2C)SC1=Nc1ccc(C)cc1,18.8%
3,C/C=C/C(=O)Nc1nnc(C(C)C)s1,-19.7%
4,COC(=O)c1cn(-c2ccccc2)nc1-c1cccnc1,1.49%
5,COC(=O)C1=C(C(=O)OC)C2(OC1c1ccc(Br)cc1)C(=O)c1ccccc1C2=O (centres undefined),-2.52%
6,N#CCSc1nc2ccccc2c(=O)n1-c1ccccc1,1.7%
7,COc1ccc(-c2noc(-c3ccc(C)cc3)n2)cc1,-13.3%
8,COc1ccc(CN2CCn3ncc(C(=O)Nc4ccc(Cl)cc4Cl)c3C2=O)cc1,54.9% [fluorescence artefact?] (active)
9,COc1ccc(-n2c(SCC(=O)Nc3sc4c(c3C#N)CCCC4)nnc2-c2ccc(O)cc2)cc1,78.5% [fluorescence artefact?] (active)
10,CC1Cc2ccccc2N1C(=O)CSc1nc2ccccc2o1 (centres undefined),-8.05%
11,COC(=O)CSc1nc(C)c2ccc(OC)cc2n1,-6.48%
12,O=C(CN1C(=O)CC(c2ccccc2)=Nc2ccccc21)NC1CCCCC1,-6.54%
13,Cc1cc(C(=O)OC(C)C(=O)Nc2cccc(S(=O)(=O)N3CCOCC3)c2)c(C)o1 (centres undefined),0.74%
14,CNC(=O)c1c(NC(NC(=O)c2ccco2)C(=O)c2ccc(Cl)cc2)sc2c1CCCC2 (centres undefined),-3.84%
15,Cc1ccc2[nH]c(=O)c(-c3nc4c(C)cccn4c3NCc3ccco3)cc2c1,92.7% [fluorescence artefact?] (active)
16,COCCCn1c(SCC(=O)Nc2ccccc2)nnc1-c1ccncc1,-1.59%
17,Cn1c(=NC(=O)C2CC2)sc2cc(F)cc(F)c21,-0.62%
18,O=c1c2ccccc2nc(CSc2nnnn2-c2ccccc2)n1-c1ccccc1,70% [fluorescence artefact?] (active)
19,O=C(NCC(=O)N(Cc1cccs1)C(C(=O)NC1CCCCC1)c1ccco1)c1cccs1 (centres undefined),-0.84%
20,Oc1c(CN2CCN(c3ccc(F)cc3)CC2)cc(Cl)c2cccnc12,-0.01%
21,COc1ccc(C)cc1S(=O)(=O)NCCc1ccccc1,8.31%
22,CC1(C)C2CCC13CS(=O)(=O)NC3C2 (centres undefined),3.36%
23,Cc1cc(C)c2cc(CN(Cc3nnnn3Cc3ccc(F)cc3)C3CCCC3)c(=O)[nH]c2c1,7.55%
24,CCn1c(=N)c(C(=O)NCCCOC)cc2c(=O)n3cccc(C)c3nc21,-7.26%
25,CCOc1ccc2c(c1)C(c1ccc(C)cc1)=NNC(c1ccc(C)cc1)=N2,-14.6%
26,CCOC(=O)N1CCN(C(=O)c2n[nH]c(=O)c3ccccc23)CC1,-4.02%
27,COc1cc(OC)c(C(=O)NC2CCCCCC2)cc1OC,-10.8%
